HCMV inh – human cytomegalovirus inhibition | HFF cells, HCMV-luciferase reporter, 72 h; stronger effect = lower value | activity change, negative = inhibition, % at 57.5 µM | 410,000 tested, 4.5% active | AID 1259415; in the data active means activity change below about -60%; inconclusive means no clear call, values can overlap the other calls; inactive means above about -39%
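Two-dose cell screen: HFF monolayers treated with compounds and infected with luciferase-expressing HCMV at 1 PFU/cell, 72 h at 37C, then lysed for luciferase measurement.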
MARV entry inh – Marburg virus entry inhibition; Potency, µM (titrated, usually from 37.8 µM), for inactives: at the highest dose activity change, negative = inhibition, usual class: inhibitors; 300,000 tested, 1.8% active; Marburg virus pseudotyped entry inhibition, cell reporter; AID 540276; calls by dose curve; tested in HEK293 cells; further: potency means the concentration at half of the fitted maximal effect
Lassa entry inh – inhibitors of Lassa virus binding or cell entry; Lassa virus pseudotype entry inhibition, cell reporter; Potency, µM (doses to about 37.9 µM), inactives show top-dose activity change, negative = inhibition, hits mostly inhibitors; 300,000 tested, 1.2% active; AID 540256; calls by dose curve; tested in HEK293 cells; further: potency means the concentration at half of the fitted maximal effect; nearly all actives have a fitted effect of over 50% in size
Pf growth 48h – inhibits P. falciparum growth in the first generation, 48 h; P. falciparum luciferase growth in erythrocytes, 48 h; Potency, µM (series often up to 28.7 µM), for inactives: top-dose activity change, negative = inhibition, actives largely listed as inhibitors; 310,000 tested, 5.9% active; further: potency means the concentration at half of the fitted maximal effect
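Luciferase-expressing parasites in RBCs, 2% Hct / 0.1% parasitemia final; RPMI 1640 + 0.5% Albumax; 37 C, 5% CO2, one generation; luminescence read-out, lower signal = inhibition.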
HCV inh – HCV inhibition; Huh7.5.1 HCVcc-Cre infection, luciferase reporter, 44 h; Potency, µM (series often up to 41.8 µM), for inactives: top-dose activity change, negative = inhibition, most hits filed as inhibitors; 340,000 tested, 3.4% active; AID 651820; further: potency means the concentration at half of the fitted maximal effect
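Cells (1,000/well) were plated 4 h before compound, then infected with HCVcc-Cre virus (~0.5 moi). After 44 h further culture, infection was read as luciferase luminescence following a 15 min substrate incubation at room temperature.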
Pf growth 96h – inhibits malaria parasite growth, 96 h; P. falciparum luciferase reporter growth, 96 h; Potency, µM (series often up to 28.7 µM), inactives show at the top dose activity change, negative = inhibition, usual class: inhibitors; 320,000 tested, 6.9% active; AID 504834; further: potency means the concentration at half of the fitted maximal effect
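Two-generation exposure (96 h) targets delayed-death phenotype. Reporter parasites carrying integrated firefly luciferase, in red cells at 2% hematocrit and 0.05% parasitemia final, kept at 37 C, 5% CO2; luminescence loss indicates inhibition.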
* marks the source's active call; other numbers are inactive results; ? = inconclusive; / = not tested or not shown; [ ] = dose if it differs, or a comment. Compounds with a hit are over-represented: about 14% of the library has one in this group of screens. Unless noted, the call rests on the fitted dose curve; in most records, active means well fitted inhibition curve with a large enough effect; inconclusive means small, poorly fitted or top-dose-only effect, or another doubt; inactive means no such curve, though single readings can be large or run the other way. On the % scale 0 is the no-effect control and ±100 the full control effect.

SMILES	HCMV inh	MARV entry inh	Lassa entry inh	Pf growth 48h	HCV inh	Pf growth 96h
COc1cc(Nc2ncnc3onc(-c4ccc(Cl)cc4)c23)cc(OC)c1	-22	/	-22%[46.1 µM]	/	/	/
NC(=S)N/N=C/c1cc([N+](=O)[O-])ccc1OCCOc1ccccc1	58	-23%[46.1 µM]	-26%	/	-19%	-25%
COc1ccc(NC(=O)c2ccc(CN3CCN(c4ccccc4)CC3)cc2)cc1OC	/	10µM*	?	?	?	?
O=C(Nc1ccccc1)C1=C[C@H](c2csc3ccccc23)C[C@H](OCCCCO)O1	15	/	/	?	-9%	8.3µM*
C=CC[C@H](CC(=O)OC(C)(C)C)C(=O)OC[C@H]1CCCN1C(=O)[C@@H](CC=C)CC(=O)N(CCO)Cc1ccccc1	0	/	/	/	?	/
COc1ccc(-c2nc3cc(NC(=O)COc4ccc(F)cc4)ccc3o2)cc1	36	?	25%[46.1 µM]	/	/	/
O=c1[nH]c2ccc(Cl)cc2c(-c2ccccc2)c1N1CCN(CCO)CC1	-28	10µM*	?	?	?	?
CC1CCCN(C(=O)Cn2nnc(-c3ccc(S(C)(=O)=O)cc3)n2)C1 (stereo not drawn)	28	/	/	-6%	-5%	22%
CCOC(=O)[C@H]1[C@H]2COc3ccc(C)cc3[C@@H]2N2C(=O)c3cc(OC)c(OC)cc3NC(=O)[C@@]12C	5	/	/	12µM*	?	?
CCS(=O)(=O)Nc1cc(-c2cn3ccc(C)cc3n2)ccc1C	80	?	?	/	/	/
Cc1ccc2cc(CN(Cc3ccccc3)Cc3nnnn3C3CCCC3)c(=O)[nH]c2c1	-37	?	-16%	?	?	?
CC(C)C[C@@]12C(=O)N(c3cccc(Cl)c3)C(=O)N1[C@H](c1ccc(F)cc1)[C@@H]1C(=O)N(C3CCCCC3)C(=O)[C@@H]12	-19	/	/	4.1µM*	16%	?
Cc1noc(NS(=O)(=O)c2ccc(NS(=O)(=O)c3ccc(Cl)cc3)cc2)c1C	-16	0%	?	/	25%	/
Clc1ccc2[nH]c3c(N4CCC5(CC4)OCCO5)ncnc3c2c1	/	10µM*	10µM*	?	13µM*	?
CC(C)C(=O)Nc1cccc(C(=O)NCc2ccc3c(c2)OCO3)c1	46	?	0%	8%	?	16%
CC1Cc2ccccc2N1S(=O)(=O)c1cccc(C(=O)NCc2ccncc2)c1 (stereo not drawn)	-89*	7.9µM*	-20%	?	?	-45%
CS(=O)(=O)CC[C@H](C(=O)n1nnc2ccccc21)N1C(=O)c2ccccc2C1=O	/	-5%[46.1 µM]	/	/	/	/
CC(CN1CCN(CCOCCO)CC1)CN1c2ccccc2Sc2ccc(Cl)cc21 (stereo not drawn)	-21	/	/	/	/	/
Cc1cc(N2CCN(c3ccc([N+](=O)[O-])c4cccnc34)CC2)c2ccccc2n1	/	4%	?	-18%	-17%	7.4µM*
Cc1ccc(CSc2nn3c(=O)c(C)nnc3s2)cc1	9	?	-12%	8.3µM*	2%	?
C/C(CC(=O)Nc1ccc(Cl)c(C(F)(F)F)c1)=N\NC(=O)c1ccccc1O	-80*	18µM*	?	?	-2%	?
CCN1CCc2c(sc(NC(=O)c3ccc(S(=O)(=O)N(C)c4ccccc4)cc3)c2C(=O)NC)C1	/	/	/	2.1µM*	?	1.5µM*
COc1cccc2c1[C@H](C=Cc1ccccc1)[C@@H]([C@H](O)COC(C)=O)OC2	/	16%[14.2 µM]	/	/	/	/
COC(=O)c1ccccc1NC(=O)Nc1cc(C(C)(C)C)on1	-6	-27%	?	25%	?	-12%
O=[N+]([O-])c1cc(C(F)(F)F)ccc1NC1CCN(Cc2ccccc2)CC1	18	?	-11%	7.4µM*	1%	6%
SMILES	HCMV inh	MARV entry inh	Lassa entry inh	Pf growth 48h	HCV inh	Pf growth 96h
CCc1nn(CC(=O)NCCc2ccc(Cl)cc2)c(=O)c2cc3ccccc3n12	16	-15%[46.1 µM]	/	/	/	/
Cc1ccc(C)n1C1C(=O)N(Cc2ccc(C(C)C)cc2)c2ccc(OC(F)(F)F)cc21 (stereo not drawn)	-27	/	/	/	/	/
CC(C)C[C@H]1CN=C(Nc2ccccc2)N1CC1CCCCCC1	-35	/	/	?	?	10µM*
COc1ccccc1NC(=O)c1ccc(-c2ccccc2[N+](=O)[O-])o1	-15	?	/	34%	11µM*	10%
CNC(=O)c1c(NC(=O)C2=COCCO2)sc2c1CCCC2	16	4%	-3%	11%	?	13µM*
Cc1ccccc1CNC(=O)Cn1c(=O)c2cccn2c2cccnc21	-15	/	2%[46.1 µM]	/	/	/
COc1ccc(-c2[nH]nc3c2C(c2ccc(OC(=O)N4CCOCC4)cc2)C(C#N)=C(N)O3)cc1 (stereo not drawn)	-20	-8%	20%[14.3 µM]	1%	/	13µM*
COc1ccc(CCNC(=O)Cn2c(=O)c3cccn3c3ccc(F)cc32)c(OC)c1	42	/	4%[46.1 µM]	/	/	/
Cc1ccccc1C(=O)N1CCC(C(=O)OCc2nc(N)nc(Nc3ccccc3)n2)CC1	8	/	/	?	12%	13µM*
COc1ccc(OC)c(CCNC(=O)c2cc3cccc4c3n2CCS4)c1	0	/	-25%[46.1 µM]	/	/	/
COc1cc([N+](=O)[O-])ccc1NC(=O)CC1SC(=Nc2ccc(F)cc2)N(CCC2=CCCCC2)C1=O (stereo not drawn)	-99*	?	3.2µM*	?	?	1.9µM*
O=c1[nH]c(=S)c2[nH]c(=S)n(-c3ccccc3)c2[nH]1	-7	-12%[46.1 µM]	16%[46.1 µM]	/	3%	/
O=C(O)c1cccc(NC(=O)c2ccc3c(c2)C(=O)N(c2cccc([N+](=O)[O-])c2)C3=O)c1	-3	/	/	38%	15%	5.9µM*
CCCCc1nn2c(=O)cc(COC(=O)c3cccc(NC(=O)c4cccs4)c3)nc2s1	26	/	-3%[46.1 µM]	/	/	/
CCOP(=O)(c1ccccc1)C(O)c1ccc(F)cc1 (stereo not drawn)	8	?	22%	-5%	4%	7.4µM*
Cc1ccc(NC(=O)C2CCCN2c2nn3c(=O)cc(C)nc3s2)cc1 (stereo not drawn)	4	/	/	14%	-4%	12µM*
O=C(CSc1nnc(-c2c[nH]c3ccccc23)o1)N1CCCCC1	5	?	-15%	29%	11%	?
CC(=O)N1CCN(S(=O)(=O)c2cccc(C(=O)OCc3ccc(C(C)(C)C)cc3)c2)CC1	4	-21%	?	12µM*	?	9.3µM*
O=C(COc1ccc(Br)cc1CO)Nc1ccc(S(=O)(=O)N2CCCC2)cc1	?	?	0%	9.3µM*	?	?

Screening data from PubChem BioAssay.
